Most compounds without a hit are left out; they make up all but 1.1% or so of the library.
MOR-DOR inv ag: mu-delta opioid heterodimer inverse agonism; P35372+P41143; cell-based MOR-DOR heterodimer luminescence; inhibition, % at 9.3 µM; hit rate 0.21% among 340,000; AID 504357; in the data active = inhibition above about 22%, passing the limit was not always enough;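 also: 0% = cells with DMSO and 100% = wells without cells with DMSO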
MOR-DOR ag: agonists of human mu-delta opioid receptor heterodimerization | P35372+P41143 | cells, OPRM1-OPRD1 heterodimerization, luminescence | activation, % at 9.3 µM | hit rate 0.3% among 340,000;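 also: 0% = vehicle-treated cells and 100% = reference agonist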
HTR5A inv ag: counter-screen for OPRM1-OPRD1 inverse agonists: human HTR5A inverse agonism. P47898. HTR5A cell line, luminescence. inhibition, % at 9.3 µM. hit rate 0.083% among 340,000; in the data active = inhibition mostly above about 23%, no sharp cut-off; inactive = mostly below about 18%;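 also: 0% = cells with DMSO and 100% = no-cell wells with DMSO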
Target sequence (P47898 whole entry, looked up): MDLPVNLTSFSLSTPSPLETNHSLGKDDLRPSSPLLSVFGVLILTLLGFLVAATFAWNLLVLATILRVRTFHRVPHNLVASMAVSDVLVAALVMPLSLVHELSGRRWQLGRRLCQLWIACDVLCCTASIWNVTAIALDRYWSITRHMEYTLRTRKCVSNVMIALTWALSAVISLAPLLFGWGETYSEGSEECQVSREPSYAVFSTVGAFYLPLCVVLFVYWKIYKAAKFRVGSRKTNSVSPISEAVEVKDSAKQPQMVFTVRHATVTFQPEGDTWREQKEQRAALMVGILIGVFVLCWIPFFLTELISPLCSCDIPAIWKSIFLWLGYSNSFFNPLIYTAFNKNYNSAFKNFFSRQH
HTR5A ag: activates human HTR5A in OPRM1-OPRD1 agonist counter-screen; HTR5A agonist assay, luminescence, cell-based; activation, % at 9.3 µM; hit rate 0.61% among 340,000; in the data active = activation mostly above about 9.5%, no sharp cut-off; inactive = mostly below about 7.6%;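 also: 0% = cells with vehicle only and 100% = reference agonist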
OPRM1-D1 ag cf: OPRM1-OPRD1 heterodimer agonism, confirmation | shares compounds with MOR-DOR ag | cells, MOR-DOR heterodimerization, luminescence complementation | activation, % at 9.3 µM | hit rate 45% among 830 | AID 504904;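 also: 0% = vehicle-treated cells and 100% = reference agonist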
HTR5A ag ctr2: counter-screen for OPRM1-OPRD1 agonists: human HTR5A agonism; activation, % at 9.3 µM; shares compounds with MOR-DOR ag; HTR5A agonist counterscreen, cell luminescence; hit rate 8% among 830; AID 504905; in the data active = activation above about 17%;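 also: 0% = vehicle-treated cells and 100% = reference agonist response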
Starred values were filed as active, the others as inactive; i = inactive; . = no result shown. Rule as the data show it, unless noted: active = activation above about 18%; inactive = the rest.

SMILES	MOR-DOR inv ag	MOR-DOR ag	HTR5A inv ag	HTR5A ag	OPRM1-D1 ag cf	HTR5A ag ctr2
Cc1nn(-c2nccs2)c2c1C(=O)CC(C)(C)C2Br (stereo not given)	-34	7	-17	5	.	.
O=C1C(=O)c2ccc(-c3ccccc3)cc2-c2ccccc21	-118	26*	-22	5	0	3
O=[n+]1c2c(n([O-])c3cc(F)c(N4CCCC4)cc31)CCC2	15	-4	-12	4	.	.
COc1ccc(C(=O)Nc2cc(C)nn2-c2ccc(F)cc2)cc1	-6	1	-20	7	.	.
CN1CCOc2cc(S(=O)(=O)NCc3ccc(S(N)(=O)=O)cc3)ccc21	16	-3	2	0	.	.
O=C(O)C1CCN(C(=O)COc2ccc(Br)cc2)CC1	13	-3	-10	-2	.	.
O=C(CSc1nccc(-c2cccs2)n1)Nc1ccc(Cl)cc1	14	-3	-38	1	.	.
CCN(c1ccccc1)S(=O)(=O)c1ccc(C(=O)NCC(c2cccs2)N(C)C)cc1 (stereo not given)	6	-1	6	-2	.	.
CCOc1ccc2c(C)nc(NC3=NC(C)(C)C=C(C)N3)nc2c1	i	170*	-2	-3	2	1
CCOC(=O)C1(CC2CCCCO2)CCN(Cc2ccccc2-c2ccco2)CC1 (stereo not given)	i	379*	3	3	10	4
O=C1c2cc([N+](=O)[O-])ccc2-c2cc(Cl)c(NC(=O)C(F)(F)F)cc21	1	0	11	-3	.	.
CC1CCN(CC(=O)N2CCCc3c2c(=O)oc2ccc(OCc4ccccc4)cc32)CC1	-160	27*	23	13*	32*	-4
CCCC(=O)NC(c1cccs1)c1cc([N+](=O)[O-])c2cccnc2c1O (stereo not given)	14	-3	-3	1	.	.
Cc1ccc(C(=O)O)cc1NC(=S)NC(=O)c1ccc(COc2ccccc2)cc1	-4	1	-8	3	.	.
COc1cccc(CC2(CO)CCCN(Cc3ccc(-c4ccco4)cc3)C2)c1 (stereo not given)	-14	3	1	-1	.	.
COC(=O)CSc1nnc(-c2sc3cc(OC)ccc3c2Cl)n1C	-85	19*	-10	-3	1	3
Cc1ccc(-n2cccn2)c(CN2CCC(CO)(CCc3ccccc3)CC2)c1	-134	29*	8	-3	0	-3
Cc1ccc(-c2nc3cccnc3s2)cc1NS(=O)(=O)c1ccc2c(c1)OCCO2	0	0	-46	15	.	.
CC(C)CC(/C(O)=C(\C#N)c1nc2ccccc2[nH]1)N1C(=O)c2ccccc2C1=O (stereo not given)	-141	31*	-12	2	30*	4
CCC(=O)NC(c1ccc(OC)cc1)c1c(O)ccc2ccccc12 (stereo not given)	10	-1	-19	7	.	.
CCN(CC(=O)NCc1cccs1)C(=O)c1cccc(S(=O)(=O)Nc2ccccc2Cl)c1	4	-1	6	7	.	.
Cc1c2cnn(CC(=O)Nc3c(F)c(F)cc(F)c3F)c(=O)c2c(C)n1Cc1ccccc1F	-178	35*	-14	5	34*	31*
CN1CCN(CC(=O)n2c3c(c4ccccc42)CCCC3)CC1	-17	3	-17	7	.	.
O=C(c1ccc(CNS(=O)(=O)c2ccc(Br)cc2)cc1)N1CCCCC1	-10	2	9	3	.	.
CN(C)C(CNC(=O)c1ccc2ccccc2n1)c1ccccc1 (stereo not given)	-437	58*	-8	3	-2	0
SMILES	MOR-DOR inv ag	MOR-DOR ag	HTR5A inv ag	HTR5A ag	OPRM1-D1 ag cf	HTR5A ag ctr2
CC1CCCCN1CCCNC(=O)CN1C(=O)c2cccnc2Oc2ccc(Cl)cc21 (stereo not given)	13	-2	-25	-1	.	.
Cc1ccc(C(=O)C2CCN(CC(=O)N3CCN(c4ccc(F)cc4)CC3)CC2)cc1	3	-1	-43	-1	.	.
Cc1ccc(/C([O-])=C(/C(=S)Nc2ccc(SC(F)F)cc2)[n+]2ccccc2)cc1[N+](=O)[O-]	-118	24*	-19	-3	0	7
O=C(Nc1ccccc1)c1ccc(NC2CCCCC2)c(S(=O)(=O)N2CCOCC2)c1	-184	37*	8	-2	43*	0
COc1ccccc1N1CCN(C(c2cccs2)C(C)NC(=O)c2ccco2)CC1 (stereo not given)	-498	91*	-5	2	119*	3
COc1ccc2c(c1)c(N=NC(N)=S)c(O)n2CC(=O)c1ccccc1	-110	19*	-29	7	15	8

Screening results deposited in PubChem BioAssay by The Scripps Research Institute Molecular Screening Center.
